# Measurements from PubChem BioAssay (NCATS).
# Records with an inconclusive call do not appear. A number with no mark means an inactive call. The source made the active and inactive calls. Calls follow the shape of the dose curve; as a rule, active = well fitted inhibition curve with a large enough effect; inconclusive = small, poorly fitted or top-dose-only effect; inactive = flat fitted curve, though single readings scatter.
# Tested on: NIH3T3
# Assay: Cytotoxic Profiling of Annotated Libraries Using Quantitative High-Throughput Screening (AID 1296008); also: nearly all actives have a fitted effect of over 60% in size
# Settings: Five cell lines viability, CellTiter-Glo ATP luminescence, 48-72 h; max response: active compounds read low
# How it was run: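 Compounds were pin-transferred onto cells and incubated 48 or 72 hr at 37 degree Celsius, 95% humidity. CellTiter-Glo was added, plates sat 10 min at room temperature, then ATP-coupled luminescence was imaged as the viability read-out.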
# % is scaled to controls: 0 for no effect and ±100 for the full control effect.
Structure (SMILES),max response [%],outcome
C=CC1C(O[C@@H]2O[C@H](CO)[C@@H](O)[C@H](O)[C@H]2O)OC=C(C(=O)OC)C1CC(=O)O (some centres undefined),3.11,
CC(C)(O)c1ccc2c(c1)C(O)CC1C(C)(C(=O)O)CCCC21C (centres undefined),,inactive
CC(C)(O)C1CCC2(C)C3C(O)C4C(C13)C42CO (centres undefined),0.322,
O=c1ccn(C2OC(CO)C(O)C2O)c(=O)[nH]1 (centres undefined),1.59,
CCCC(N[C@@H](C)C(=O)N1[C@H](C(=O)O)C[C@@H]2CCCC[C@@H]21)C(=O)OCC (some centres undefined),,inactive
CCC[C@@H]1C[C@@H](C(=O)N[C@@H]([C@H]2O[C@H](SC)[C@H](O)[C@@H](O)[C@@H]2O)[C@@H](C)O)N(C)C1,,inactive
COc1cc([C@H]2OC[C@@H]3[C@@H](c4ccc(O[C@@H]5O[C@H](CO)[C@@H](O)[C@H](O)[C@H]5O)c(OC)c4)OC[C@]23O)ccc1O,,inactive
O=C(OCc1cccc(O)c1O[C@@H]1O[C@H](CO)[C@@H](O)[C@H](O)[C@H]1O)C1(O)C(=O)C2C=CC1C1C=CC(=O)C(O)(C(=O)OCc3cccc(O)c3O[C@@H]3O[C@H](CO)[C@@H](O)[C@H](O)[C@H]3O)C21 (some centres undefined),3.82,
COC(=O)CC[C@@H](C)[C@H]1CC[C@H]2[C@@H]3CC(=O)[C@H]4C[C@H](OC(C)=O)CC[C@]4(C)[C@H]3CC[C@]12C,-0.377,
FC(F)(F)c1cc(C(F)(F)F)c2ccc3nc(-c4nnco4)cn3c2n1,,inactive
COc1c(C)c2c(c(O)c1C/C=C(\C)CC/C=C(\C)CCC(=O)O)C(=O)OC2,0.0064,
CC[C@@H](c1ccc(F)c(F)c1)n1c(C(=O)OC)c(-c2ccno2)[nH]c1=S,,inactive
CC(C)=CCC/C(C)=C/CC/C(C)=C/CC[C@]1(C)CCc2cc(O)cc(C)c2O1,1.13,
CC1=CC(=O)CC(C)(C)C1CCC(C)OC1OC(COC(=O)c2cc(O)c(O)c(O)c2)C(O)C(O)C1O (centres undefined),,inactive
COc1ccc(/C=C/C(=O)O[C@H]2[C@@H]3C=CO[C@@H](O[C@@H]4O[C@H](CO)[C@@H](O)[C@H](O)[C@H]4O)[C@@H]3[C@@]3(CO)O[C@@H]23)cc1O,2.14,
Cc1ncc([N+](=O)[O-])n1CC(O)CN1CCOCC1 (centres undefined),,inactive
C=CC(C)(O)CC/C=C(/C)C(=O)OC1C(OC2OCC(OC3OC(CO)C(O)C(O)C3O)C(OC3OCC(O)C(OC4OC(C)C(O)C(O)C4O)C3O)C2O)COC(OC(=O)C23CCC(C)(C)CC2C2=CCC4C5(C)CCC(OC6OC(CO)C(OC7OC(CO)C(O)C(OC8OCC(O)C(O)C8O)C7O)C(O)C6O)C(C)(C)C5CCC4(C)C2(C)CC3O)C1O (centres undefined),,inactive
O=C1C[C@@H](c2ccc(O)cc2)Oc2cc(O)ccc21,1.22,
CC(C)CC(=O)n1cc(C(N)=O)c(=O)cc1C(O)c1ccccc1 (centres undefined),0.668,
COc1cc([C@H]2OC[C@]3(OC(C)=O)[C@@H](c4ccc(O[C@@H]5O[C@H](CO)[C@@H](O)[C@H](O)[C@H]5O)c(OC)c4)OC[C@H]23)ccc1O,4.83,

Structure (SMILES),max response [%],outcome
CC(C)=CCc1ccc(Oc2c(O)cc(C)cc2CO)c(C(=O)O)c1O,,inactive
O=C(O)CCc1cccc(O[C@@H]2O[C@H](CO)[C@@H](O)[C@H](O)[C@H]2O)c1O,,inactive
COC(=O)[C@@]1(O)C=CC[C@@H]2[C@@]3(C)C[C@@H](c4ccoc4)OC(=O)[C@H]3CC[C@]21C,,inactive
CC(C)CC(=O)OC[C@H]1O[C@@](COC(=O)CC(C)C)(O[C@H]2O[C@H](CO)[C@@H](O)[C@H](O)[C@H]2O)[C@@H](OC(=O)CC(C)C)[C@@H]1OC(=O)CC(C)C,,inactive
C=CC(C)(C)O[C@@H]1O[C@H](CO[C@@H]2OC[C@](O)(CO)[C@H]2O)[C@@H](O)[C@H](O)[C@H]1O,,inactive
CCC(C)/C=C(C)/C=C/C1=CC2=C(Cl)C(=O)C(C)(OC(C)=O)C(=O)C2=CN1C1CCCCN(C(CCC(N)=O)C(=O)O)C1=O (centres undefined),-1.04,
CN[C@@H]1[C@@H](O)[C@@H](O[C@@H]2[C@@H](O)[C@H](O[C@H]3O[C@H](CN)[C@@H](O)[C@H](O)[C@H]3O)[C@@H](N)C[C@H]2NC(=O)[C@@H](O)CN)OC[C@]1(C)O,,inactive
O=C(O)C[C@@H](NC(=O)c1cc(-c2ccc(-c3ccncc3)cc2)cs1)c1ccccc1,1.34,
CC(CCC1(O)OC2CC3C4CCC5CC(O[C@@H]6O[C@H](CO)[C@@H](O)[C@H](O)[C@H]6O[C@@H]6OC[C@@H](O)[C@H](O)[C@H]6O)C(O)CC5(C)C4CCC3(C)C2C1C)CO[C@@H]1O[C@H](CO)[C@@H](O)[C@H](O)[C@H]1O (some centres undefined),,inactive
O=C(O[C@H]1[C@@H]2C[C@@H]3OC[C@@](O)([C@H]2[C@H](O[C@@H]2O[C@H](CO)[C@@H](O)[C@H](O)[C@H]2O)O3)[C@@H]1O)c1ccccc1,,inactive
C[C@H]1C[C@H]2[C@@H]3CCC4=CC(=O)C=C[C@]4(C)[C@@]3(F)[C@@H](O)C[C@]2(C)[C@@]1(O)C(=O)COP(=O)(O)O,,inactive
CCOC(=O)c1ccc(N(C)c2csc(-c3ccccc3)n2)cc1,,inactive
C[C@@H]1C[C@H](O[C@@H]2O[C@H](CO[C@@H]3OC[C@](O)(CO)[C@H]3O)[C@@H](O)[C@H](O)[C@H]2O)CC(C)(C)[C@H]1/C=C/[C@@H](C)O,,inactive
Oc1ccc([C@H]2COc3cc(O)ccc3C2)cc1,3.41,
CC(C)(C)c1cc(CN2CCN(CC(O)c3ccc(Cl)cc3)CC2)cc(C(C)(C)C)c1O (centres undefined),,inactive
COc1cc(C2c3cc(O)c(OC)cc3CC(CO)C2CO)ccc1O (centres undefined),,inactive
O=C1Nc2ccc(O)cc2O[C@H]1O[C@@H]1O[C@H](CO)[C@@H](O)[C@H](O)[C@H]1O,,inactive
Clc1ccc2c(c1)C1=NCCN1c1c(-c3noc(C4CC4)n3)ncn1-2,,inactive
C=C[C@H]1[C@H](O[C@@H]2O[C@H](CO)[C@@H](O)[C@H](O)[C@H]2O)OC=C(C(=O)OC)[C@H]1C[C@@H]1N[C@H](C(=O)O)Cc2c1[nH]c1ccccc21,-2.92,
